Compound activity as filed in PubChem BioAssay.
The entries come from a sample that favours hits as a whole.
PKM2 inh: inhibitors of human pyruvate kinase M2; purified PKM2, ATP generation, Kinase-Glo luminescence; 260,000 compounds, 0.058% hits; AID 1634; Potency, µM (highest dose often 57.5 µM), actives largely listed as inhibitors; P14618; active = well fitted inhibition curve with a large enough effect; also: nearly all actives have a fitted effect of over 60% in size
Target sequence (P14618 whole entry, looked up): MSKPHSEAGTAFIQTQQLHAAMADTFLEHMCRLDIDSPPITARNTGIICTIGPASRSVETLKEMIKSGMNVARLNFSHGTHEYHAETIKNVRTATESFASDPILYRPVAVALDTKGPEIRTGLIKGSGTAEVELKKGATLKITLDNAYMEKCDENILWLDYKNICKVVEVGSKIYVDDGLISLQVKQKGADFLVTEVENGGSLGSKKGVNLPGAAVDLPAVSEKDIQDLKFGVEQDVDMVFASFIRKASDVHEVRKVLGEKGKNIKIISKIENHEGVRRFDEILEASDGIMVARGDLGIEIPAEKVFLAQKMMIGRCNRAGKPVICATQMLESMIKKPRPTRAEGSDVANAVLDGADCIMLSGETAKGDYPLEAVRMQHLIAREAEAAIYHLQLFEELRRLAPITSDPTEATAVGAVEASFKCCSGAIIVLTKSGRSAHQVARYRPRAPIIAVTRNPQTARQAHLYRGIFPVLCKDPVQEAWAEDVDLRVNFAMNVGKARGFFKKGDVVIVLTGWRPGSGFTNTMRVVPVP
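Coupled luciferase luminescence (Kinase-Glo) detects ATP generated from 0.1 mM ADP and 0.5 mM PEP in imidazole buffer pH 7.2 with KCl, MgCl2; 1 h at room temperature. Enzyme at intermediate activity; normalized to uninhibited and no-enzyme controls.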
Numbers stand for hits; i = inactive; [ ] = dose if it differs, or a comment.

SMILES	PKM2 inh
C/C=C\C=C/C(=O)Nc1cccc(C2=NOC3(C2)C[C@H](C(N)=O)N(C(=O)c2ccc(OC)cc2)C3)c1 (stereo partly drawn)	i
Cc1oc(-c2ccc(Cl)cc2)cc1C(=O)/C(C#N)=C/Nc1ccccc1	i
O=C(NNC(=O)c1cc2cc(Br)ccc2oc1=O)c1ccc(O)cc1O	i
O=c1[nH]c(=O)n(CCO)c2nnn(Cc3ccccc3)c12	i
COc1cccc(NC(=O)CSc2ccc(-c3sc(C)nc3C)nn2)c1	i
O=C(Nc1ccccc1Oc1ccccc1)C1CC1	i
COc1cccc(C(=O)O/N=C(\N)c2ccccn2)c1	8.9µM
C=CCSc1nc2ccccc2n1Cc1nnc(-c2cccs2)o1	i
NC(=O)CC(NC(=O)Cc1cccc2ccccc12)c1ccc(NCCc2ccccc2F)c([N+](=O)[O-])c1 (stereo not drawn)	i
CC(=O)c1c(C)[nH]c(C(=O)Nc2ccc(F)c(F)c2F)c1C	i
COc1cccc(NC(=O)CCN2C(=O)c3ccc([N+](=O)[O-])cc3C2=O)c1	i
O=C(COc1ccc(Cl)cc1Cl)NCC(=O)N/N=C/c1c[nH]c2ccccc12	i
C=CCN1C(=O)N/C(=C/c2ccc(C)o2)C1=O	i
COC(=O)c1ccc(C(=O)OC)c(NC(=O)CSc2cccc[n+]2[O-])c1	i
CC(=O)N1CC=CC1(CC(C)C)C(=O)NCc1ccc(C)o1 (stereo not drawn)	i
Cn1c(-c2ccc([N+](=O)[O-])cc2)nc2ccccc21	i
CN(c1ccc(F)cc1)S(=O)(=O)c1ccc(Cl)c(C(=O)OCC(=O)NCc2ccco2)c1	i
O=C(c1ccncc1)N1N=C(c2ccc(Cl)cc2)CC1c1ccccc1O (stereo not drawn)	i
CN(CC1CCCN(CCc2cccc(C(F)(F)F)c2)C1)C(=O)c1cc2ccccc2o1 (stereo not drawn)	i
CCOC(=O)c1ccc(NS(=O)(=O)c2cccc3nsnc23)cc1	i
O=C(Nc1ccc2oc(-c3ccccc3F)nc2c1)c1ccc2c(c1)OCCO2	i
Cc1ccc(NS(=O)(=O)c2ccc(NC(=O)[C@@H]3CCCC[C@@H]3C(=O)O)cc2)c(C)c1	i
CCCCC1=CC2=C(c3ccco3)C(=O)C(C)(OC(=O)c3ccc(OC)cc3)C(=O)C2=CN1c1ccccc1 (stereo not drawn)	i
NS(=O)(=O)c1c(Sc2ccccc2C(=O)O)ccc2ccccc12	i
O=c1c2sccc2nc(SCc2cc(=O)n3ccccc3n2)n1Cc1ccccn1	i
SMILES	PKM2 inh
O=C(Nc1ccccn1)c1onc2c1CCCC2	14µM
COc1ccc(S(=O)(=O)/N=C2/C=CC(=O)C(C)=C2C)cc1	i
Cc1cc(NC(=O)CSc2nc3c(cc2C#N)CCC3)no1	i
COc1ccc(C(=O)Nc2ncc3c(n2)CC(c2ccco2)CC3=O)cc1 (stereo not drawn)	i
CSc1cccc(NS(=O)(=O)c2ccc3c(c2)oc(=O)n3C)c1	i
Cc1ccc(S(=O)(=O)N2CCN(C(=O)Cc3ccc4c(c3)OCCO4)CC2)cc1C	i
O=C(N/N=C/c1ccc(N2CCCCC2)o1)c1ccccc1[N+](=O)[O-]	i
O=C1c2cccnc2C(Nc2ccccc2Br)N1Cc1ccco1 (stereo not drawn)	i
CC(Sc1ccc([N+](=O)[O-])cn1)C(=O)Nc1nccs1 (stereo not drawn)	i
CC(C)C1Oc2ccccc2N(CC(=O)N(Cc2ccncc2)Cc2ccco2)C1=O (stereo not drawn)	i
COCc1cc(C)nc(OCC(=O)N/N=C/c2ccc(C)o2)c1C#N	i
N/C(CS(=O)(=O)c1ccccn1)=N\OC(=O)c1ccccc1Cl	i
O=[N+]([O-])c1ccc(OCc2cnc(Cl)s2)c([N+](=O)[O-])c1	i
COc1ccc(C2=CC(=O)C=CC2=O)cc1	18µM
COc1cc2c(cc1OC)CN(S(=O)(=O)c1ccc3c(c1)OCCO3)CC2	i
O=c1cc(CSc2nnc(COc3ccccc3Cl)o2)nc2sccn12	i
O=C(NCc1ccco1)c1cc2ccc(O)cc2oc1=O	11µM
CCOc1ccc(CNc2cccc(SC)c2)cc1	i
CCOC(=O)c1c(-c2ccc(C)o2)csc1NC(=O)COC(=O)c1cccs1	i
CS(=O)(=O)N(CC(=O)Nc1ccc(S(=O)(=O)N2CCOCC2)cc1)c1ccccc1Br	i
Cc1occc1C(=O)O/N=C(\N)c1ccccc1	7.1µM
COc1ccc(NC(=O)c2cc(-c3ccc(C)o3)nc3ccccc23)cc1OC	i
Cc1cccc(CN2CCN(c3nc4nonc4nc3NC3CC3)CC2=O)c1	i
CCN1/C(=C/c2ccc3ccccc3[n+]2CC)C=Cc2ccccc21	14µM
CCOC(=O)Cn1c(=O)oc2cc(S(=O)(=O)N3CCc4ccccc43)ccc21	i
SMILES	PKM2 inh
Cc1cc(N2C(=O)C=CC2=O)c([N+](=O)[O-])cc1C	i
O=C(CCc1ccccc1)Nc1ccc(S(=O)(=O)Nc2nccs2)cc1	i
c1coc(-c2nc3nc4ccccc4nc3n2-c2ccc3c(c2)OCCO3)c1	i
COc1ccc(C(=O)O/N=C(\N)Cc2ccc(Cl)cc2)cc1OC	i
COc1ccc(-c2ccc(SC)nn2)cc1	10µM
Cc1nnc(NC(=O)CSc2nc3c(c(=O)n(C)c(=O)n3C)n2C(C)C)s1	i
FC(F)(F)c1ccccc1NC(=S)NC1CCN(Cc2ccccc2)CC1	i
Cc1ccc(-c2ccc(SCC(=O)Nc3cc(C)on3)nn2)cc1	i
CC(C)c1ccc2oc3nc(N)c(C(=O)O)cc3c(=O)c2c1	14µM
COc1cc(F)ccc1S(=O)(=O)n1c(C)nc2ccccc21	i
CNc1c([N+](=O)[O-])cnn1-c1ccc(C)cc1	i
Cc1ccc(NC(=O)c2cc(-c3ccc(C)o3)nc3ccccc23)cc1	i
COc1ccc(C/C(N)=N/OC(=O)c2cccc([N+](=O)[O-])c2)cc1	i
CCC(OC(=O)c1nsc(Cl)c1Cl)C(=O)NC(C)(C)CC (stereo not drawn)	i
Cc1nc(N=Nc2ccc(O)cc2)n[nH]1	13µM
CC1=NN(c2ccc([N+](=O)[O-])cc2)C(=O)/C1=C\N(C)C	16µM
Nc1nnc(SCC(=O)c2ccc3c(c2)NC(=O)CO3)s1	i
O=c1cc(-c2ccccc2Cl)oc2c(NS(=O)(=O)c3cccs3)ccc(O)c12	i
Cc1csc(NC(=O)C2CCN(C(=O)CSc3nnc(C)n3Cc3ccccc3)CC2)n1	i
O=C(CSc1ccc(-c2ccco2)nn1)c1ccccc1	i
O=C1NC(=S)S/C1=C1\Sc2ccccc2N1CCCS(=O)(=O)O	11µM
COc1cccc2nc3cc(C)c(C)cc3nc12	14µM
COc1ccccc1CNC(=O)COC(=O)[C@H](Cc1c[nH]c2ccccc12)NC(=O)c1cccs1	i
c1ccc(-c2nc(-c3ccco3)cs2)nc1	i
Cc1ccc(CNC(=O)c2ccc(NS(=O)(=O)c3cccs3)cc2)cc1	i
SMILES	PKM2 inh
N/C(=N/OC(=O)c1ccccc1F)c1nonc1N	16µM
CC(NC(=O)Cn1nnc(-c2ccncc2)n1)c1ccccc1 (stereo not drawn)	i
CN(C)c1ccc(/C=N/NC(=O)c2ccnn2C)cc1	7.9µM
O=C1COc2ccc(C(=O)COC(=O)Cc3ccsc3)cc2N1	i
O=[N+]([O-])c1ccc(NCCCNS(=O)(=O)c2ccc(Cl)cc2)c(Cl)c1	i
Cc1ccc(C(=O)O/N=C(\N)c2ccccn2)c(Cl)c1	14µM
N#C/C(=C\c1cccnc1)C(=O)Nc1cccc(Cl)c1	i
Cc1cc(N=Cc2c(O)ccc3cc(Br)ccc23)no1	i
CN(C)c1ccc(CNS(=O)(=O)c2ccc3c(c2)C(C)(C)C(=O)N3C)cc1	i
O=C(CCC(=O)N1CCN(S(=O)(=O)c2ccc3ccccc3c2)CC1)NCC(F)(F)F	i
O=C(Nc1cccc(O)c1)c1cccc(S(=O)(=O)Nc2cccc(O)c2)c1	i
O=C(Nc1ccc(N2CCCCC2)cc1)c1ccccn1	16µM
Cc1nc(NC(=O)c2ccco2)sc1C(=O)O	13µM
COc1ccc(CC(=O)n2[nH]c(=O)cc(C)c2=O)cc1OC	i
O=C(CSc1nc2ccc(Cl)cc2[nH]1)N1CCN(C(=O)c2ccco2)CC1	i
CNCc1nc2ccccc2[nH]1	i
